From the supplement of paper PMC9135407
Where a name gives a salt, the structure may show the parent alone.

Tested on: primary human hepatic stellate cells (donor 1)
Assay: PSMB2 reference mRNA level vs DMSO (fold); higher = more PSMB2 expression
Details: 48 h
Experimental: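 Secondary qRT-PCR screen in primary human HSCs (donor 1), 384-well plates, with compounds dispensed in quadruplicate and incubated for 48 h. Cells-to-CT lysates were used for multiplexed TaqMan qPCR of ACTA2 or COL1A1 with PSMB2 as reference. Fold changes versus DMSO come from a linear model (Ct_gene ~ Ct_PSMB2 + plate + chemical). A hit is defined as COL1A1 and ACTA2 FC <0.5 (FDR <0.05) with PSMB2 between 0.2 and 2.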

| Structure (SMILES) | PSMB2 reference mRNA level |
| --- | --- |
| Cc1ccc2c(c1)c1c3n2CCNC3CCC1 (stereo not given) [Pirlindole mesylate] (20.6667 µM) | 0.807 |
| CN(C)CCCCC(=O)Nc1ccc(NC(=S)NC(=O)c2ccc(C(C)(C)C)cc2)cc1 [Tenovin-6] (33.3333 µM) | 0.000996 |
| CNCCCC1c2ccccc2C=Cc2ccccc21 [Protryptyline hydrochloride] (22.2333 µM) | 1.06 |
| CCN(CC)CCCCNc1ncc2cc(-c3c(Cl)cccc3Cl)c(NC(=O)NC(C)(C)C)nc2n1 (33.3333 µM) | 0.792 |
| O=S(=O)(NCCNC/C=C/c1ccc(Br)cc1)c1cccc2cnccc12 [H-89, Dihydrochloride] (11.1 µM) | 1.02 |
| Cc1ccc(NC(=O)c2ccc(CN3CCN(C)CC3)cc2)cc1Nc1nc(-c2cccnc2)cs1 [Masitinib (AB1010, Masivet)] (6.66667 µM) | 0.679 |
| O=C(Nc1cc(C(F)(F)F)cc(C(F)(F)F)c1)c1cc(Cl)ccc1O (33.3333 µM) | 1.2 |
| Cc1nc(Nc2ncc(C(=O)Nc3c(C)cccc3Cl)s2)cc(N2CCN(CCO)CC2)n1 (33.3333 µM) | 1.6 |
| CCOC(=O)C1=C(COCCN)NC(C)=C(C(=O)OC)C1c1ccccc1Cl (stereo not given) (33.3333 µM) | 1.28 |
| CN(C)Cc1c(C(=O)NCCOc2ccc(C(=O)NO)cc2)oc2ccccc12 (33.3333 µM) | 0.5 |
| CNCc1ccc(C)c(NC(=O)c2ccc(Nc3nc(-c4ccccc4)c4ccccc4n3)cc2)c1 (33.3333 µM) | 0.000816 |
| O=C1NC(=O)/C(=C/c2ccc(-c3ccc(F)cc3O)o2)S1 (33.3333 µM) | 3.41 |
| CN1CCN(C2=Cc3ccccc3Oc3ccc(Cl)cc32)CC1 (33.3333 µM) | 0.977 |
| COC(=O)C[C@](O)(CCCC(C)(C)O)C(=O)O[C@@H]1C(OC)=C[C@]23CCCN2CCc2cc4c(cc2[C@H]13)OCO4 [Homoharringtonine] (33.3333 µM) | 0.38 |
| NC1(c2ccc(-c3nc4ccn5c(=O)[nH]nc5c4cc3-c3ccccc3)cc2)CCC1 (11.1 µM) | 3.72 |
| CCCCCCCCc1ccc(CCC(N)(CO)CO)cc1 [Fingolimod (FTY720) HCl] (11.1 µM) | 3.91 |
| Cc1ccc(-c2ccc3c(ccc4sc5c(c43)NC[C@@H](C)NC5=O)n2)cn1 (33.3333 µM) | 3.41 |
| CCN(CC)CCOc1ccc(Cc2ccccc2)cc1 [DPPE fumarate] (33.3333 µM) | 0.798 |
| CN1CCC(Nc2ncc3ncnc(Nc4ccc(F)c(Cl)c4)c3n2)CC1 [BIBX 1382 dihydrochloride] (33.3333 µM) | 0.0502 |
| CC[C@@H]1C(=O)N(C)c2cnc(Nc3ccc(C(=O)NC4CCN(C)CC4)cc3OC)nc2N1C1CCCC1 (33.3333 µM) | 0.0022 |

| Structure (SMILES) | PSMB2 reference mRNA level |
| --- | --- |
| COc1ccc(NS(=O)(=O)c2sc3ccc(Cl)cc3c2C)cc1N1CCNCC1 (33.3333 µM) | 0.507 |
| NC(N)=NC(=O)c1nc(Cl)c(N2CCCCCC2)nc1N [5-(N,N-hexamethylene)amiloride] (33.3333 µM) | 0.641 |
| CCC/C=C\C=C/C(=O)N[C@@H](CC(N)=O)C(=O)NC(CC(N)=O)C(=O)N[C@@H](C(=O)N[C@H](CCCN)C(=O)N[C@@H](C(=O)N[C@@H](C(=O)N[C@@H](C(=O)N[C@H](C(=O)N[C@@H](Cc1ccccc1)C(=O)N[C@H](CCCN)C(=O)NC(C(=O)N[C@H](C(=O)NC(C(=O)NCC(=O)N[C@@H](CC(C)C)C(=O)N[C@H](C)C(=O)NC(C(=O)O)C1CCC(O)C(Cl)C1)C1CCC(O)CC1)[C@H](C)O)C1CCC(O)CC1)[C@H](C)O)C1CCC(O)CC1)C1CCC(O)CC1)[C@H](C)O)C1CCC(O)CC1 (stereo not given in full) (33.3333 µM) | 0.369 |
| COC(=O)N[C@H](C(=O)N1CCC[C@H]1c1ncc(-c2ccc(-c3ccc(-c4cnc([C@@H]5CCCN5C(=O)[C@@H](NC(=O)OC)C(C)C)[nH]4)cc3)cc2)[nH]1)C(C)C (33.3333 µM) | 3.28 |
| C[C@@H](Oc1cc(-c2cnn(C3CCNCC3)c2)cnc1N)c1c(Cl)ccc(F)c1Cl (11.1 µM) | 0.805 |
| CCCCc1oc2ccccc2c1C(=O)c1cc(I)c(OCCN(CC)CC)c(I)c1 (33.3333 µM) | 0.537 |
| CNCc1ccc(-c2cc(-c3nc(-c4ccc(S(=O)(=O)C(C)C)cc4)cnc3N)on2)cc1 (11.1 µM) | 0.118 |
| CCN(CC)CCNC(=O)c1c(C)[nH]c(/C=C2\C(=O)Nc3ccc(F)cc32)c1C (6.66667 µM) | 2.81 |
| CN1CCC(=C2c3ccccc3C=Cc3ccccc32)CC1 [Cyproheptadine] (33.3333 µM) | 0.904 |
| Cc1cc(C(=O)Nc2cc(Nc3ccc4c(/C=C/c5ccccn5)n[nH]c4c3)ccc2F)n(C)n1 (33.3333 µM) | 0.985 |
| CC[C@]1(O)C[C@@H]2CN(CCc3c([nH]c4ccccc34)[C@@](C(=O)OC)(c3cc4c(cc3OC)N(C)[C@H]3[C@@](O)(C(=O)OC)[C@H](OC(C)=O)[C@]5(CC)C=CCN6CC[C@]43[C@@H]65)C2)C1 [Vinblastine sulfate] (33.3333 µM) | 0.0998 |
| NC[C@@H]1O[C@H](C23CC4CC(CC(C4)C2)C3)Cc2c1ccc(O)c2O (33.3333 µM) | 0.00124 |
| C[C@H]1O[C@@H](O[C@H]2[C@@H](O)C[C@H](O[C@H]3[C@@H](O)C[C@H](O[C@H]4CC[C@@]5(C)[C@H](CC[C@@H]6[C@@H]5C[C@@H](O)[C@]5(C)[C@@H](C7=CC(=O)OC7)CC[C@]65O)C4)O[C@@H]3C)O[C@@H]2C)C[C@H](O)[C@@H]1O [Digoxin] (33.3333 µM) | 1.06 |
| CNC(=O)[C@@H](Cc1ccccc1)N(C)C(=O)[C@@H](Cc1ccc2ccccc2c1)N(C)C(=O)/C=C/CC(C)(C)N [Tabimorelin] (33.3333 µM) | 1.83 |
| CC1(C)CC(=O)c2c(C(F)(F)F)nn(-c3ccc(C(N)=O)c(N[C@H]4CC[C@H](OC(=O)CN)CC4)c3)c2C1 (33.3333 µM) | 0.59 |
| C#CC1(O)CC[C@H]2[C@@H]3CCC4=CC(=O)CC[C@@H]4[C@H]3CC[C@@]21CC (stereo not given in full) [Norgestrel] (21.3333 µM) | 1.14 |
| [O-][S+](c1ccccc1)c1ccc2nnnn2n1 (stereo not given) (33.3333 µM) | 0.000399 |
| CNc1nccc(-c2cccnc2Oc2cc(C(=O)Nc3cccc(C(F)(F)F)c3)ccc2C)n1 (33.3333 µM) | 0.887 |
| COc1cc2nc(N3CCCN(C)CC3)nc(NC3CCN(Cc4ccccc4)CC3)c2cc1OC (3.33333 µM) | 0.211 |
| OCCN1CCN(CCCN2c3ccccc3Sc3ccc(C(F)(F)F)cc32)CC1 (33.3333 µM) | 0.145 |
